Measurements as given in PubChem BioAssay AID488969 (Vanderbilt High Throughput Screening Facility, 2010).
In all, about 110,000 compounds were measured (“z-score”: median about -0.1, highest 2% from about 2 on). The full list was thinned out, with the highest values kept by preference. The source made the active and inactive calls.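 How the source made its calls: active means z-score in the third read window above 3 or below -3; inactive means the rest.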

The compounds below were run against Metabotropic glutamate receptor 8 (Rattus norvegicus) (UniProt P70579) (assay: mGluR8 Gi/Go-coupled signaling modulation – cell-based, rat, thallium flux, HTS, primary screen (AID 488969)). Conditions: HEK293 rat mGluR8, GIRK (G protein-gated inwardly rectifying potassium channel) thallium flux, FluoZin2; at 10 µM; stronger effect = higher value; submaximal glutamate (EC20) added with thallium.
Metabotropic glutamate receptor 8 (Rattus norvegicus), sequence (P70579 whole entry, looked up): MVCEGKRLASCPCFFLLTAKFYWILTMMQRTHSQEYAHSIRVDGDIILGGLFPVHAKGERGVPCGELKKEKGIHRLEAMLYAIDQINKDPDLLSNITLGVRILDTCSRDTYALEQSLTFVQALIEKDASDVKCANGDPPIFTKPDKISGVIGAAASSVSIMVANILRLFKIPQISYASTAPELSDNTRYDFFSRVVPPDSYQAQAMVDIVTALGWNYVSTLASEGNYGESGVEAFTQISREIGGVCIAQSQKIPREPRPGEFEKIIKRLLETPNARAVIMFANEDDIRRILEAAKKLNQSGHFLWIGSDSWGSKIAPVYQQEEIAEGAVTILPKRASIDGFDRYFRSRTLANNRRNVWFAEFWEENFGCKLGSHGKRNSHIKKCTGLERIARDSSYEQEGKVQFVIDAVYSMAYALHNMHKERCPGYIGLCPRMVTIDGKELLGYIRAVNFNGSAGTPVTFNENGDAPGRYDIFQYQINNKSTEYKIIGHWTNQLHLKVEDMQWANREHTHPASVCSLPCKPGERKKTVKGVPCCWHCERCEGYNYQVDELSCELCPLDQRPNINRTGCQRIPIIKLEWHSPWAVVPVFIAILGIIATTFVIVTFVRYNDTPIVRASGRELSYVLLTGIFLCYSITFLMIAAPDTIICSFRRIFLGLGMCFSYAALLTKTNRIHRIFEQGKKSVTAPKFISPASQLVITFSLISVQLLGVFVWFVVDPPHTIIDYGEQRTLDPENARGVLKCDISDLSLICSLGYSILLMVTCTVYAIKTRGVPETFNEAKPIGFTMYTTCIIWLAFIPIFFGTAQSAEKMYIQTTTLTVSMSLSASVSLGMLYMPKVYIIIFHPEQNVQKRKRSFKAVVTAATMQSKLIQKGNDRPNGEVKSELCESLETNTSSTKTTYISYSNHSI

Compound	z-score
Cc1ccc(NC(=O)c2ccc3nc[nH]c3c2)cc1C	0.551
CCSc1nc2cc(C(=O)OC)ccc2c(=O)n1CC	0.836
O=C(CCc1c[nH]c2ccccc12)NCc1ccc2c(c1)OCO2	-0.143
CCOC(=O)c1c(-c2ccc(C)o2)csc1NC(=S)NC(=O)c1cccs1	3.05 (active)
O=C(CCC(=O)Nc1ccccc1)NNC(=O)COc1ccccc1	-0.00186
Cc1cccc(C)c1NC(=S)NNc1ncc(C(F)(F)F)cc1Cl	0.289
Cc1ccc(S(=O)(=O)/N=C(/NC(=S)Nc2ccccc2)c2ccccc2)cc1	0.34
CCN(CC)CCn1c(=S)[nH]c2ccccc2c1=O	-2.46
COc1ccc(CCN2C(=O)C(O)=C(C(C)=O)C2c2ccccc2OC)cc1OC (configuration not stated)	-0.511
CCOC(=O)c1nnn(-c2nonc2N)c1COc1ccc(F)cc1	-0.0888
CN=c1scc(-c2cccs2)n1/N=C/c1ccc(O)c(O)c1O	3.01 (active)
c1ccc2c(Nc3nnc(-c4ccncc4)s3)cccc2c1	4.07 (active)
N=c1c2c(ncn1Cc1ccco1)Oc1c(ccc3ccccc13)C2c1ccccc1 (configuration not stated)	0.538
Cn1c(SCC(=O)c2ccc(F)cc2)nnc1-c1ccccc1N	-0.0125
COc1ccccc1NC(=O)c1ccc(N)cc1	0.511
CCCCNC(=O)C(=O)N/N=C/c1cccc(Br)c1	0.475
C=CCOC(=O)C1=C(C)NC(SCC)=C(C#N)C1c1ccc(Cl)cc1 (configuration not stated)	0.285
CN1CCN(C(=O)CN(Cc2ccc(Cl)cc2)S(C)(=O)=O)CC1	0.244
CCOc1ccc(CCNC(=O)C2CCN(C(=O)N(C)C)CC2)cc1OCC	0.862
CC(C)OC(=O)CC12CN3CN(C1)CC(CC(=O)OC(C)C)(C3)C2=O	3.43 (active)
O=C(Nc1nnc(C(F)(F)F)s1)C1COc2ccccc2O1 (configuration not stated)	-0.109
CCC(=O)Oc1ccc(C(=O)Nc2cccc(C(=O)c3ccccc3)c2)cc1	0.022
Cc1ccc(Cn2c(CN3CC(C)OC(C)C3)nc3c2c(=O)[nH]c(=O)n3C)cc1 (configuration not stated)	0.0226

Compound	z-score
CCc1ccc2c(c1)C1(C(=O)N2)N2CCCC2C(C(=O)c2ccc3ccccc3c2)C12C(=O)Nc1ccccc12 (configuration not stated)	-0.276
Cc1conc1NC(c1cccs1)c1ccc2cccnc2c1O (configuration not stated)	3.41 (active)
COc1ccc(N2CCN(Cc3nc4ccsc4c(=O)[nH]3)CC2)cc1	-0.255
CC(Nc1cc(N2CCCC2)ccc1[N+](=O)[O-])c1ccccc1 (configuration not stated)	-0.624
CCCOC(=S)NC(=O)c1sc2ccccc2c1Cl	12 (active)
Cc1ccc(Cn2c(SCC(=O)N3CC(=O)Nc4ccccc43)nc3ccccc3c2=O)cc1	1.31
COc1ccc(C2CC(c3ccccc3)Nc3nc(N)nn32)cc1 (configuration not stated)	-0.316
CN(C)C(=O)N1CCCC(C(=O)NCc2ccccc2)C1 (configuration not stated)	-0.341
CCCOc1ccc(/C=N/NC(=O)C(=O)Nc2ccccn2)cc1	3.92 (active)
N#CCCn1cc(/C=N/O)c(-c2ccccc2)n1	0.0606
CC(C)CC(NC(=O)c1ccc(Cl)cc1)C(=O)O (configuration not stated)	-0.0425
OC(COCc1ccccc1)CN1CCN(c2ccccc2)CC1 (configuration not stated)	0.802
CCOc1ccc(OCC)c(-c2c(=O)n(OCc3ccccc3Br)c3ccccc3[n+]2[O-])c1	1.8
CCC(C)(C)NC(=O)C(c1ccc(F)cc1)N(Cc1ccco1)C(=O)c1cnccn1 (configuration not stated)	3.05 (active)
O=C(NCCSCc1ccco1)Nc1ccc(Cl)cc1	0.159
S=C(NCc1ccccc1)NCc1ccccc1	0.346
O=C(O)c1ccc(NS(=O)(=O)c2cc(Cl)ccc2Cl)cc1	-0.151
Cc1cccc(OCCSc2nc3c([nH]2)c(=N)ncn3Cc2ccccc2)c1	-0.0916
NS(=O)(=O)c1ccc(CCNC(=O)CNC(=O)C2CCCCC2)cc1	-0.063
CC(=O)NCC(=O)N(c1ccccc1)C1(C(=O)NC2CCCCC2)CCCCC1	0.432
C=CCc1c(C)nc(C)nc1N/N=C/c1ccc(F)cc1	-0.164
Cc1cccc(C(=O)CC(=O)c2cc(Cl)ccc2O)c1	4.14 (active)
Cc1[nH]n2c(=O)cc(-c3ccc([N+](=O)[O-])cc3)nc2c1-c1ccccc1	-1.93

Compound	z-score
O=C1CC(N2CCN(c3nc4ccccc4s3)CC2)C(=O)N1c1ccc(F)cc1 (configuration not stated)	7.65 (active)
CCOCCc1nnc(NC(=O)c2cccc(F)c2)s1	-0.243
COCCNC(=O)C(c1cccs1)N(C(=O)Cn1nnc2ccccc21)c1ccc(OC)cc1 (configuration not stated)	0.0248
Cc1ccc(NC(=O)CN(C)C(=O)CCOc2ccccc2C)cc1	1.66
COc1ccc(CCNC(=O)c2c(-c3ccccc3Cl)noc2C)cc1	0.099
CC(C)(C)c1n[nH]c(=S)n(/N=C/c2cccs2)c1=O	0.25
CCOC(=O)C1=C(C)NC(=O)NC1c1ccc(OC)c(CN2CCOCC2)c1 (configuration not stated)	0.00374
CCCC(=O)Nc1cc(-c2nnc(OC)c3ccccc23)ccc1N1CCOCC1	-0.445
O=C(CNC(=O)c1cccc(F)c1)N/N=C/c1cc(Br)ccc1OC(=O)/C=C/c1ccco1	2.46
CC(=O)Nc1ccc(Oc2ncccn2)cc1	7.84 (active)
CC(=O)Nc1ccc(S(=O)(=O)Nc2nc3ccccc3nc2Nc2ccc(S(N)(=O)=O)cc2)cc1	-0.462
CC(=O)c1ccc(N2CCN(C(=O)c3ccco3)CC2)c(F)c1	-0.0315
CCOC(=O)C1=C(CC)Nc2ccccc2N=C1NC(=O)Nc1ccc(Cl)c(Cl)c1	5.4 (active)
C/C(N)=C(/C#N)C(=O)CSc1nnc(COc2ccccc2Cl)o1	0.832
O=C1Nc2ccccc2C12OCCO2	-0.0845
Cc1cccc(NC(=S)N=Nc2c(O)n(CN3CCOCC3)c3ccccc23)c1C	2.19
O=C1CS/C(=N\C(=O)N2c3ccccc3Sc3ccccc32)N1	7.66 (active)
COc1ccc(C(C(=O)NC(C)(C)C)N(C(=O)CNC(=O)c2cccs2)c2ccc(C(C)C)cc2)cc1OC (configuration not stated)	-0.16
O=C(c1ccc(F)cc1)N1CCN(c2ncccn2)CC1	-0.204
COc1ccc(OCC(=O)N/N=C(\C)c2ccc(-n3ccnc3)cc2)cc1	-0.334
Cc1ccc(C(=O)N(Nc2nc3ccccc3s2)C(=O)c2ccc(C)cc2)cc1	0.0589
